High-throughput results deposited in PubChem by several laboratories.
Rows were chosen to be rich in hits. Some 3.9% of all compounds tested hit in one or more screens of this group.
CCHFV vOTU inh: blocks the CCHF virus ovarian tumor domain protease | inhibition, % at 11.5 µM | hit rate 0.55% among 370,000 | CCHFV vOTU protease, Pep-AMC fluorescence; in the data active means inhibition above about 30%; further: 0% = vehicle wells with enzyme and 100% = no enzyme wells
GDH-TPI counter-1: counter-screen for M. tuberculosis FBA inhibitors: GDH-TPI coupled enzymes | GDH-TPI coupled enzyme counterscreen, NADH absorbance | inhibition, % at 4.8 µM | hit rate 1.2% among 360,000; in the data active means inhibition above about 30%;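 further: 0% = DMSO wells and 100% = wells lacking the enzyme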
FBA Mtb inh: inhibitors of M. tuberculosis fructose-bisphosphate aldolase | purified M. tuberculosis FBA, fluorescence read-out | hit rate 2.3% among 360,000 | inhibition, % at 1 µM | AID 588726;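 further: 0% = vehicle and 100% = reference inhibitor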
Target sequence (P9WQA3 whole entry, looked up): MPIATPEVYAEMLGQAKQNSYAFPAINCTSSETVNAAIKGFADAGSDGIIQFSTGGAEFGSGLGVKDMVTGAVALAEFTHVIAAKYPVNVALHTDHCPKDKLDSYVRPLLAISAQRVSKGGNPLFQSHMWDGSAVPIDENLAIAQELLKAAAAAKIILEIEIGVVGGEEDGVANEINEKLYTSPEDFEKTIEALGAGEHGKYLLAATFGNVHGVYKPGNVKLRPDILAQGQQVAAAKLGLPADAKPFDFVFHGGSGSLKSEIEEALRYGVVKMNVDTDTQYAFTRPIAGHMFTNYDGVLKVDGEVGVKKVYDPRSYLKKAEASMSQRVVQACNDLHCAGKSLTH
BH1578 lux ind: quorum light induction in luxS cqsA deficient V. cholerae. V. cholerae BH1578 lux reporter, luminescence, 6 h. activation, % at 18.7 µM. hit rate 0.16% among 350,000; in the data active means activation mostly above about 9.7%, no sharp cut-off
Mtb FBA confirm: confirmation of M. tuberculosis fructose-bisphosphate aldolase inhibitors. shares compounds with FBA Mtb inh. purified M. tuberculosis FBA, fluorescence read-out. inhibition, % at 1 µM. hit rate 78% among 5,600;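 further: 0% = vehicle wells and 100% = reference inhibitor wells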
GDH-TPI counter-2: counter-screen for M. tuberculosis FBA inhibitors: GDH-TPI coupled enzyme inhibition | AID 652141 | inhibition, % at 1 µM | shares compounds with FBA Mtb inh | hit rate 81% among 5,600 | GDH-TPI coupled enzyme counterscreen, fluorescence; in the data active means inhibition above about 10%
GDH-TPI DR: GDH-TPI dose response counter-screen for Mtb FBA; IC50, µM; shares compounds with FBA Mtb inh; AID 652145; GDH-TPI coupled enzyme assay, fluorescence, artifact counterscreen; hit rate 79% among 170; call rule not given here
An asterisk follows results filed as active; i = inactive; x = no result shown; + = active, no number. Unless noted, no stated cut-off is given here; in the data, active means inhibition above about 27%; inactive means the rest.

SMILES	CCHFV vOTU inh	GDH-TPI counter-1	FBA Mtb inh	BH1578 lux ind	Mtb FBA confirm	GDH-TPI counter-2	others
C=CCn1cc(C(=O)NCc2ccc3c(c2)OCO3)c(=O)c2cc(S(=O)(=O)N(CC)CC)ccc21	-2.4	18.9	-1.7	-0.2	x	x
CC1=C(C(=O)OC(C)C)C(c2ccc(Br)s2)NC(=O)N1 (stereo not given)	-13.7	11.7	1.4	-0.9	x	x
CCn1c2ccccc2c2cc([N+](=O)[O-])ccc21	-9.4	2.9	3.3	0.0	x	x
O=C(Nc1cc(Cl)ccc1Cl)Nn1cnnc1	2.1	1.0	1.0	-0.1	x	x
CCOC(=O)c1sc2nc(C)nc(NCCc3ccc(S(N)(=O)=O)cc3)c2c1C	-18.0	4.2	35.5*	i	95.6*	77.9*
C/C(=N\NC(=O)c1ccccc1)c1cc2cc([N+](=O)[O-])ccc2oc1=O	3.1	16.9	-8.0	-0.3	x	x
CC/C(C)=N/N1C(=O)c2ccccc2NC1(C)CC (stereo not given)	-42.1	9.3	38.0*	i	114.5*	126.8*
CC(C)(C)c1cnnn1-c1ccc(/C=N/Nc2ccc([N+](=O)[O-])cc2)cc1	-9.1	5.2	-4.5	2.3	x	x
CCOCCCNC(=O)CCC(=O)NNc1nc2ccccc2c2nc(C)nn12	8.0	0.0	2.7	-0.3	x	x
O=C(/C=C/c1cc(Br)ccc1O)c1ccco1	-0.4	17.9	-4.0	-0.3	x	x
CCOc1ccc(-n2cnc3scc(-c4ccc(OC)c(OC)c4)c3c2=O)cc1	13.4	-3.7	27.7*	-2.8	29.8*	20.7*
Cc1cc(Br)cn2c(Cc3ccccc3C(F)(F)F)c(-c3cccc(Cl)c3)nc12	15.5	x	x	x	x	x
Fc1ccc(-n2c(-c3cccs3)nc3nc4ccccc4nc32)cc1	-41.4	4.4	80.8*	-0.3	0.3	-4.3
CCCCC(=O)Nc1cc2nn(-c3ccc(OC)cc3)nc2cc1C	1.2	-0.8	27.4*	-3.5	150.7*	121.2*
COc1ccc(CNC(=O)CCCC2=NS(=O)(=O)c3ccccc3N2)cc1	-12.9	4.4	101.7*	-0.3	132.2*	139.0*
Cc1cc2cc(C)c3nnc(SCC(=O)Nc4ccc(S(=O)(=O)N5CCCCC5)cc4)n3c2cc1C	-2.8	10.9	0.5	-0.2	x	x
COC(=O)c1cccc(NC(=O)C(C)(C)C)c1	-16.4	7.7	36.4*	0.6	+	+
Cc1ccc(O)c(C=Nc2ccc3[nH]ncc3c2)c1	2.5	-3.7	42.1*	-0.3	118.4*	82.8*
O=C(Cc1cccs1)Nc1ccc(-c2nnc(-c3ccco3)o2)cc1	4.7	6.7	49.3*	0.9	82.9*	67.0*
Cc1nc2ccccn2c1P(=S)(c1ccccc1)c1ccccc1	-0.4	11.3	-0.6	-0.4	x	x
CC(C)C[C@H]1CN(CCCC[C@H]2CNC(=O)C(=O)N2CCC2CCCCC2)C(=O)C(=O)N1CCc1ccccc1	8.5	x	x	x	x	x
CN(CC(=O)Nc1cccc(F)c1)C(=O)c1ccc2c(c1)NC(=O)CS2	-4.7	0.6	0.8	-0.4	x	x
COc1ccc(S(=O)(=O)/C(C#N)=C/Nc2ccccc2F)cc1	14.7	13.7	1.1	-0.5	x	x
O=C(NCc1ccc(F)cc1)c1ccc(CS(=O)(=O)Cc2ccccc2F)o1	-4.5	1.9	55.0*	-0.2	95.2*	82.6*
COc1cc(OC)cc(-c2oc3cccnc3c2C#CCCO)c1	-1.6	10.8	41.9*	-4.0	-4.9	-5.0
SMILES	CCHFV vOTU inh	GDH-TPI counter-1	FBA Mtb inh	BH1578 lux ind	Mtb FBA confirm	GDH-TPI counter-2	others
CCn1c2ccccc2c(=O)c2ccccc21	-149.7	6.6	87.1*	-0.3	5.0	-3.7
Cc1nc2c(-c3ccc(F)cc3)c(C)[nH]n2c(=O)c1Cl	-1.0	23.9	42.1*	-0.2	26.5	20.6*
COc1ccc(C2Nc3ccccc3C(=O)N2Cc2ccccc2)cc1 (stereo not given)	-59.8	4.5	39.1*	i	166.8*	135.2*
O=C(/C=C/c1cccs1)NC(=S)NNC(=O)c1ccccc1O	5.3	24.9	27.9*	-0.4	-0.8	3.1
Cc1ccccc1-c1nc(C#N)c(N2CCCCC2)o1	-11.8	-4.7	70.4*	0.3	7.8	2.0
CCOC(=O)Cn1c2ccccc2n2nc(CCC(=O)O)c(=O)nc12	-21.3	1.9	57.6*	-0.3	-2.2	-2.9
CS(=O)(=O)Nc1ccc(-c2cncc3nccn23)cc1	-30.4	35.0*	63.4*	-0.6	65.4*	55.6*
Cc1ccc(NC2=CC(=O)C(=O)c3ccccc32)c(C)c1	1.5	9.9	-1.7	-0.3	x	x
Cc1cccn2c(=O)c3cc(C(=O)NCCCOC(C)C)sc3nc12	-35.5	23.0	102.7*	-0.9	4.5	1.5
O=C(Nc1ccc(Cl)cc1)NN1CC(=O)N(c2cccc(C(F)(F)F)c2)CC1=O	6.9	10.1	-0.3	-0.3	x	x
CCN1CCN(S(=O)(=O)c2ccc(Cl)c(C(=O)NC3CCCC3)c2)CC1	-1.0	6.9	47.2*	i	+	+
CN1CCN(C(=O)c2ccc3ccccc3c2)CC1	2.7	4.4	1.6	7.1	x	x
COc1ccc(CC(=O)OCC(=O)N(CC(C)C)c2c(N)n(Cc3ccccc3)c(=O)[nH]c2=O)cc1	-3.6	1.1	4.6	-0.3	x	x
COc1cc2cc(C(=O)O)n(C)c2c(OC)c1OC	-10.5	9.8	58.7*	i	68.0*	61.3*
CCOc1ccc(C(C(=O)NCC2CCCO2)N(C(=O)c2snc(C(N)=O)c2N)c2ccccc2F)cc1 (stereo not given)	-19.3	12.7	52.7*	i	61.7*	50.5*
O=C(O)C/C(=C\c1cc(Br)cs1)c1nc2ccccc2o1	17.5	27.1	0.3	i	x	x
Nc1cc(Cl)ccc1C(=O)OCC(=O)NCC1CCCO1 (stereo not given)	-56.1	15.3	52.6*	-3.3	106.4*	74.3*
CCOC(=O)C1CCN(S(=O)(=O)c2ccc3c4c(cccc24)C(=O)N3CC)CC1	-36.8	27.3	42.6*	i	48.9*	30.5*
Oc1ccccc1CNc1cnc2ccccc2c1	-30.9	13.1	39.6*	-0.5	5.1	3.2
O=C(COc1ccc2c(-c3ccccc3)cc(=O)oc2c1)N1C[C@H]2C[C@@H](C1)c1cccc(=O)n1C2	1.9	17.4	4.1	-0.5	x	x
COCCn1c(-c2ccc3ccccc3c2)nc2c1c(=O)[nH]c(=O)n2CC(C)C	5.9	-1.8	73.5*	-3.8	97.8*	83.0*
C=CCn1c(O)c(N=Nc2ccccc2C)c2ccccc21	-15.7	x	x	x	x	x
O=c1c2c(nc3cc(-c4ccc(F)cc4)[nH]n13)CCCC2	-2.5	0.0	22.1	2.8	x	x
Cc1c(OCc2ccc(C(=O)O)o2)ccc2c3c(c(=O)oc12)CCC3	-26.3	12.4	71.9*	4.5	27.7*	24.7*
CCOc1ccc(C(=O)Cn2cnc3ccccc3c2=O)cc1	-10.3	9.0	4.2	1.2	x	x
Cc1ccc(S(=O)(=O)Nc2ccc(Br)cc2C(NCC(=O)O)c2ccccc2)cc1 (stereo not given)	7.7	8.2	0.4	-0.3	x	x
C[C@]12c3[nH]c4ccccc4c3CCN1C(=O)C(CC(=O)NCCCn1ccnc1)C[C@@H]2C(=O)N1CCOCC1 (stereo not given in full)	0.2	-10.4	3.5	-0.5	x	x
Cc1ccc(S(=O)(=O)/N=S(/C)c2ccccc2)cc1 (stereo not given)	1.7	0.0	-2.9	i	x	x
